Reference: PubChem BioAssay
Several values for one entry are separate records, joined by “and”; a condition that tells them apart may be missing. Equal entries are not always repeated. Activity calls are given as the source filed them.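 Rule for the calls, unless noted: active = inhibition at or above 50% relative to wild type and mutant plate controls; inactive = inhibition below 50%.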

Assays:
[1] = endothelial E-selectin expression blockers – imaging, HUVEC, immunofluorescence, MLSMR starter and 10KST1 sets, primary screen (AID 487;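 active = visually confirmed hit in the image check and inhibition above 20%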;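 for inhibition: signal is fraction of cell area covered by stained E-selectin grains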;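 for nuclei count: 100% = median nuclei count of all wells on the same plate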); details: HUVEC TNFalpha-induced E-selectin immunofluorescence imaging, at 2 µM; inhibition: stronger effect = higher value; nuclei count: measured here: cell number, toxicity
[2] = Primary imaging screen for DUSP6 inhibitors that restore phospho-Erk in transfected HeLa cells, chemical complementation (AID 609;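 active = compounds giving at least 50% inhibition in the cell-based MKP-3 phosphatase rescue imaging test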;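 for inhibition: phospho-Erk level distribution per well compared with pooled transfected vehicle control wells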); details: HeLa MKP-3 transfected, phospho-Erk imaging KS statistic, at 10 µM, cells stimulated with TPA for 15 min
[3] = biological target: Dual specificity protein phosphatase 6 (Homo sapiens) (UniProt Q16828); assay: as above; details: HeLa MKP-3 transfected, phospho-Erk imaging KS statistic; at 10 µM; stronger effect = higher value; cells stimulated with TPA for 15 min
[4] = biological target: Voltage-gated potassium channel subunit beta-2 (Rattus norvegicus) (UniProt P62483); assay: inhibitors of rat Kvbeta2 reductase activity – biochemical, NADPH fluorescence, primary screen (AID 622;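 active = fluorescence slope higher than the sample average by over 3 SD, cut at about -0.22 in these data, passing the limit was not always enough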;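 note: slope of raw intensity against log time taken from 70 to 1610 s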); details: recombinant KvBeta, 4-cyanobenzaldehyde reduction, at 10 µM, stronger effect = higher value
[5] = biological target: Voltage-gated potassium channel subunit beta-2 (Rattus norvegicus) (UniProt P62483); assay: enhancers of rat Kvbeta2 NADPH turnover – biochemical, NADPH fluorescence, primary screen (AID 623;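 active = NADPH fluorescence slope more negative than the mean of all samples by about 3 SD, 99.7% confidence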;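 note: fluorescence intensity change per second fitted from 20 to 320 s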); details: Recombinant KvBeta, NADPH fluorescence decrease slope, 10 min; at 10 µM; stronger effect = lower value
[6] = biological target: Alpha-2C adrenergic receptor (Homo sapiens) (UniProt P18825); assay: compounds altering alpha2C-coupled GIRK flux – cell-based, HEK293 alpha2C/GIRK1/2, thallium flux, primary screen (AID 624;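 active = fluorescence slope after compound addition differing from the mean of all screened samples at 99.7% confidence, in either direction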;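 note: slope of fluorescence ratio to pre-addition baseline per second over 15 to 24 s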); details: thallium flux BTC fluorescence, at 10 µM, actives lie on both sides
[7] = inhibitors of larval lipid processing in zebrafish, primary screen, whole organism, PED6 fluorescence, gall bladder and intestine (AID 686;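 active = a full or partial loss of lipid-probe fluorescence in the fish gall bladder, intestine or both, judged by eye; inactive = no fluorescence loss, or compound toxic to the fish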;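 note: larvae 5 to 7 days old with five fish per well; signal comes from phospholipase A2 cleavage of quenched PED6 carried via bile; overnight exposure to compound and PED6 before scoring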); details: Zebrafish larvae PED6 lipid processing, fluorescence scoring; screened at 20 µM (by protocol)
[8] = loss of swimming-algae plug formation – whole organism, Chlamydomonas reinhardtii, WT vs cilia-less mutant, absorbance, 96-well, primary screen (AID 463189); details: Chlamydomonas reinhardtii gravitaxis, OD600 absorbance, 2 days; at 10 µM; stronger effect = higher value;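 note: 0% = wild type cc124 cells in DMSO and 100% = ciliumless bld1 mutant cells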
[9] = blockers of RIG-like receptor reporter activation – cell-based, Sendai virus stimulus, luciferase, 10K MLSCN set, TLR/RLR signaling modifier project, primary screen (AID 602276;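 active = inhibition at or above 50% at 10 µM; inactive = inhibition below 50%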;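 note: firefly luciferase from ISG56 promoter only with Renilla not read in this screen; 0% = Sendai virus plus DMSO and 100% = medium plus DMSO without virus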); details: HEK293 RL24 IRF3 luciferase reporter, at 10 µM, stronger effect = higher value
[10] = TLR3 IRF3 reporter activation blockers – cell-based, poly I:C stimulus, luciferase, 10K MLSCN set, primary screen (AID 602277;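 active = inhibition of the reporter signal at or above 50%; inactive = inhibition below 50%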); details: HEK293-TLR3 RL24 IRF3 luciferase reporter, at 10 µM, stronger effect = higher value
[11] = biological target: Muscarinic acetylcholine receptor M4 (Homo sapiens) (UniProt P08173); assay: M4-linked GIRK flux change, two-sided – cell-based, HEK293 M4/GIRK, thallium flux, BTC-AM, M4 allosteric agonist project, primary screen (AID 625;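 active = fluorescence slope after compound addition differing from the mean of all tested samples at 99.7% confidence, mostly higher but some lower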;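 note: thallium influx through GIRK channels coupled to M4 in HEK293 cells with BTC-AM dye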); details: at 10 µM, actives lie on both sides
[12] = measured here: cell density z-score
[13] = measured here: nuclear c-Myc green intensity z-score
[14] = measured here: nuclear pErk red intensity z-score, stronger effect = higher value

Sequence of Voltage-gated potassium channel subunit beta-2 (Rattus norvegicus) (P62483 whole entry, looked up): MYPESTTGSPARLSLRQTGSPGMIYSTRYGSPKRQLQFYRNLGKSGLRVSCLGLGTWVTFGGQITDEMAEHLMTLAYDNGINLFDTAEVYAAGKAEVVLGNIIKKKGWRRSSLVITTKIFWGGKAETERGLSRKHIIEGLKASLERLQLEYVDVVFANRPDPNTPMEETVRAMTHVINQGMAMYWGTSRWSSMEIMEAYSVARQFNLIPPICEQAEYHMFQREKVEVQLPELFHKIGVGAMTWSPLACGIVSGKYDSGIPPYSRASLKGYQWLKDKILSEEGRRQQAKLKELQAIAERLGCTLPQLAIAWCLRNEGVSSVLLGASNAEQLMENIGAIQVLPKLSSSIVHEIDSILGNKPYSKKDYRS
Sequence of Muscarinic acetylcholine receptor M4 (Homo sapiens) (P08173 whole entry, looked up): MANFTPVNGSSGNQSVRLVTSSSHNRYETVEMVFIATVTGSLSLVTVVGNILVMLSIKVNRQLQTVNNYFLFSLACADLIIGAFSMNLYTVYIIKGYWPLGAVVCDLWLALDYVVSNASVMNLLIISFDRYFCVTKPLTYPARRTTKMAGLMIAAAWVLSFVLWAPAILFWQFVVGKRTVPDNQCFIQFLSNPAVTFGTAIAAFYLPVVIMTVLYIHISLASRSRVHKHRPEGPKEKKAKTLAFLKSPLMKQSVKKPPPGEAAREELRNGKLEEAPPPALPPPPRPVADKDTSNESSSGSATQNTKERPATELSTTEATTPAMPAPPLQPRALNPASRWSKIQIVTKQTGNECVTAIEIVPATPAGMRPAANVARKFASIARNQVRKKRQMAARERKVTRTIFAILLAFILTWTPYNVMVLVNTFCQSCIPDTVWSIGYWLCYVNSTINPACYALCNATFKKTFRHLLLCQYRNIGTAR
Sequence of Dual specificity protein phosphatase 6 (Homo sapiens) (Q16828 whole entry, looked up): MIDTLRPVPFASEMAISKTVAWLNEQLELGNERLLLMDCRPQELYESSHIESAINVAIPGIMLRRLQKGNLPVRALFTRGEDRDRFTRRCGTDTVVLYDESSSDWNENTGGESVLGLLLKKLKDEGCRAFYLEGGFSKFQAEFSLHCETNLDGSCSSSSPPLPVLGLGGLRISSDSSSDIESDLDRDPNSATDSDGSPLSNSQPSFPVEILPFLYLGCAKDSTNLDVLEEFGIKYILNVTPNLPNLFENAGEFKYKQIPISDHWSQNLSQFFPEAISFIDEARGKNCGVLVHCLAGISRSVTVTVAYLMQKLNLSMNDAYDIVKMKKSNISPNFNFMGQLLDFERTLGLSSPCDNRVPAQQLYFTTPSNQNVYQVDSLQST
Sequence of Alpha-2C adrenergic receptor (Homo sapiens) (P18825 whole entry, looked up): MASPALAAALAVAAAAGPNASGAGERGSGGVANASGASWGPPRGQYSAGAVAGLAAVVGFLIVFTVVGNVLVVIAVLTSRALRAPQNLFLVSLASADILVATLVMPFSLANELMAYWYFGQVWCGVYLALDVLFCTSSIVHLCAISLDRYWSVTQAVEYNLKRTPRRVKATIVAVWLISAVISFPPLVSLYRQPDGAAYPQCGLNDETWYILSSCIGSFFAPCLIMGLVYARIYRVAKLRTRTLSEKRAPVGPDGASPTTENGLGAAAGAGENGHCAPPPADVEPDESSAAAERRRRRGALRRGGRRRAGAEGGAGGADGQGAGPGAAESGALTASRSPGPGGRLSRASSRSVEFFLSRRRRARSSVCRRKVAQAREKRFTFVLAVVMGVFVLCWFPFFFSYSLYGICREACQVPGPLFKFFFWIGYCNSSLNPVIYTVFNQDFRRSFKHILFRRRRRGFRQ

Structure (SMILES)	inhibition [1]	nuclei count [1]	z-score [2, 12]	z-score [2, 13]	z-score [2, 14]	inhibition [3]	fluorescence slope [4]	NADPH fluorescence slope [5]	slope [6]	outcome [7]	inhibition [8]	inhibition [9]	inhibition [10]	fluorescence slope [11]
Nc1nc2c(ncn2COCCO)c(=O)[nH]1	-45.2% (inactive)	98.5%	-1.3	0.247	-1.02	3.45% (inactive)	-0.446 (inactive)	-8.2e-06 (inactive)	0.00457 (inactive)	inactive	-9.79% (inactive) and -10% (inactive)	-1.97% (inactive)	26.2% (inactive)	–
CC1(C)CC(=O)C(C2=NC(C)(C)Cc3ccccc32)=C(O)C1	-46.3% (inactive)	99.8%	-0.0371	0.246	-0.668	15.1% (inactive)	-0.435 (inactive)	3.9e-06 (inactive)	–	inactive	-9.43% (inactive)	–	–	0.00539 (inactive)
CCOC(=O)c1ccc(NCC(O)COc2ccccc2)cc1 (configuration not stated)	-60.3% (inactive)	138%	1.4	-0.621	-0.757	3.66% (inactive)	-0.343 (inactive)	-1.2e-05 (inactive)	–	inactive	3.53% (inactive)	–	–	0.00673 (inactive)
CCCCCOc1ccc(Cl)cc1CN1CCOCC1	-77.3% (inactive)	110%	-0.264	0.0743	-0.781	11.3% (inactive)	-0.434 (inactive)	-2.1e-05 (inactive)	–	inactive	126% (active)	–	–	0.00599 (inactive)
NC(=O)c1ccccc1OCCOCCOCCOc1ccccc1C(N)=O	-40% (inactive)	141%	0.988	0.573	-0.494	3.66% (inactive)	-0.379 (inactive)	-3.2e-05 (inactive)	–	inactive	21.6% (inactive)	–	–	0.00555 (inactive)
COc1cc(C(=O)NCC(=O)n2nc(C)cc2C)cc(OC)c1OC	19% (inactive)	141%	1.48	0.2	-2.19	20.8% (inactive)	-0.389 (inactive)	7.5e-06 (inactive)	–	inactive; toxic	-4.24% (inactive)	–	–	0.00583 (inactive)
O=C(CCN1CCCC1Cc1ccccc1)c1ccc2c(c1)OCCO2 (configuration not stated)	-106% (inactive)	162%	-1.44	-1.2	0.369	1.75% (inactive)	-0.423 (inactive)	-6.5e-05 (inactive)	–	inactive	7.98% (inactive)	–	–	0.00498 (inactive)
CN(CCOC(=O)c1cccc(Br)c1)C(C)(C)C	-47% (inactive)	134%	-0.456	0.868	2.16	7.48% (inactive)	-0.405 (inactive)	-4e-05 (inactive)	–	inactive	30.2% (inactive)	–	–	0.00522 (inactive)
CCOC(=O)c1ccc(CSc2ncn[nH]2)o1	-61.8% (inactive)	156%	0.633	-0.893	-0.304	17% (inactive)	-0.407 (inactive)	-3.4e-05 (inactive)	–	inactive	10.3% (inactive)	–	–	0.00583 (inactive)
Cc1c(C(=O)O)sc(=S)n1-c1ccccc1	-33.5% (inactive)	141%	0.701	-0.0654	0.165	20.8% (inactive)	-0.372 (inactive)	-3.1e-05 (inactive)	–	inactive	12.3% (inactive)	–	–	0.0076 (inactive)
O=C(Oc1oc(-c2ccco2)nc1C=Nc1ccccc1)c1ccoc1	-72% (inactive)	165%	1.16	-0.161	0.106	15.1% (inactive)	-0.402 (inactive)	-4.5e-05 (inactive)	–	inactive	8.33% (inactive)	–	–	0.00635 (inactive)
COc1cc(C)nc(Oc2ccc(=O)[nH]n2)n1	-34.6% (inactive)	147%	-0.3	1.04	-1.72	5.57% (inactive)	-0.296 (inactive)	-4e-05 (inactive)	–	inactive	34.1% (inactive)	–	–	0.00779 (inactive)
Cc1cc(N/C=C/C(=O)c2cccc3ccccc23)no1	-51% (inactive)	95.6%	-0.324	0.59	-0.55	13.2% (inactive)	-0.396 (inactive)	-2.3e-06 (inactive)	–	inactive	-11.1% (inactive)	–	–	0.00616 (inactive)
O=c1/c(=C/c2ccccn2)sc2n1CN(c1ccccc1)CN=2	15.3% (inactive)	137%	0.878	0.58	-0.986	34.2% (inactive)	-0.4 (inactive)	-4.8e-05 (inactive)	–	inactive	32% (inactive)	–	–	0.00773 (inactive)
CCOC(=O)C(OC(=O)c1sc(=S)n(C)c1C)C(C)=O (configuration not stated)	-34.4% (inactive)	86.4%	0.548	-0.227	-0.266	7.48% (inactive)	-0.553 (inactive)	-3.9e-05 (inactive)	–	inactive	63.7% (active)	–	–	0.00794 (inactive)
CC(C)c1nc2sc3c(c2c(=O)o1)CCCC3	-11.8% (inactive)	143%	-0.957	1.42	1.08	13.2% (inactive)	-0.376 (inactive)	-6.4e-05 (inactive)	–	inactive	22.9% (inactive)	–	–	0.00562 (inactive)
COc1ccc(C(=O)C2CCCCC2=O)cc1 (configuration not stated)	43.3% (inactive)	127%	-0.682	-0.8	1.6	-2.07% (inactive)	-0.407 (inactive)	-7e-05 (inactive)	–	inactive	20% (inactive)	–	–	0.00364 (inactive)
CC1(C)CC(=O)C=C(NCCO)C1	-18.5% (inactive)	146%	1.01	-0.173	-0.675	20.8% (inactive)	-0.395 (inactive)	-5.8e-05 (inactive)	–	inactive	40.3% (inactive)	–	–	0.00557 (inactive)
COc1ccc(Cn2ccnc2)cc1Br	-47% (inactive)	141%	-0.527	1.89	-0.19	18.9% (inactive)	-0.302 (inactive)	1.1e-06 (inactive)	–	inactive	109% (active)	–	–	0.00733 (inactive)
COc1ccc(CSc2nnc(C)n2N)cc1Br	-82.3% (inactive)	182%	1.41	-2.02	0.078	13.2% (inactive)	-0.395 (inactive)	-5.4e-05 (inactive)	–	inactive	5.58% (inactive)	–	–	0.00742 (inactive)
CC(C)(C#N)C(C)(C)c1nn[nH]n1	-15.5% (inactive)	72.6%	1.29	-0.296	-0.013	13.2% (inactive)	-0.468 (inactive)	-2.9e-05 (inactive)	–	inactive	20% (inactive)	–	–	0.00499 (inactive)
CC1(c2cnc(Nc3ccccc3)s2)CCC(=O)O1 (configuration not stated)	-192% (inactive)	138%	0.619	-0.905	-1.23	24.7% (inactive)	-0.359 (inactive)	1.9e-06 (inactive)	–	active; weak signal in gallbladder only	9.89% (inactive)	–	–	0.00609 (inactive)
Cc1nc2sc(C)c(C)c2c(=O)o1	-24.2% (inactive)	180%	-0.563	-1.75	1.05	-5.89% (inactive)	-0.39 (inactive)	-4.5e-05 (inactive)	–	inactive	6.15% (inactive)	–	–	0.0058 (inactive)
COc1ccc[nH]c1=O	-53.5% (inactive)	156%	-0.586	0.536	-1.08	11.3% (inactive)	-0.41 (inactive)	-4.9e-05 (inactive)	–	inactive	14.4% (inactive)	–	–	0.00623 (inactive)
CCCc1nnc(SCc2ccc(OCC)cc2)n1N	-86% (inactive)	147%	-0.133	1.35	1.37	7.48% (inactive)	-0.421 (inactive)	-1.6e-05 (inactive)	–	inactive	28.9% (inactive)	–	–	0.00481 (inactive)
CC(C)CCOc1ccc(Cl)cc1CN1CCOCC1	-12.9% (inactive)	146%	-1.08	-0.136	-0.739	-3.98% (inactive)	-0.378 (inactive)	-7.1e-06 (inactive)	–	inactive; toxic	106% (active)	–	–	0.00465 (inactive)
COc1cccc(C(=O)NCC(=O)n2nc(C)cc2C)c1	-70.4% (inactive)	88.5%	0.974	0.517	-1.04	15.1% (inactive)	-0.462 (inactive)	-4.4e-05 (inactive)	–	inactive	36% (inactive)	–	–	0.00505 (inactive)
O=C(Oc1ccccc1)c1c(Cl)cccc1P(=O)(O)O	-22.4% (inactive)	146%	-1.16	0.0504	-1.03	-0.159% (inactive)	-0.396 (inactive)	-2.5e-05 (inactive)	–	inactive	-7.77% (inactive)	–	–	0.00459 (inactive)
O=C(c1ccc(N2C(=O)C3CC=C(Cl)CC3C2=O)cc1)N1CCCCC1 (configuration not stated)	-148% (inactive)	163%	0.548	-0.00489	-2.02	15.1% (inactive)	-0.379 (inactive)	-2.5e-05 (inactive)	–	inactive	-0.983% (inactive)	–	–	0.00666 (inactive)
Cc1cc(C)n(C(=O)CNC(=O)c2ccc3c(c2)OCCO3)n1	-96.3% (inactive)	162%	1.78	-0.668	-1.28	18.9% (inactive)	-0.374 (inactive)	-5.5e-05 (inactive)	–	inactive	12.4% (inactive)	–	–	0.00504 (inactive)
